# Compounds without any hit were thinned out: in the full panel of roughly 83,000, 20% have a hit.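 Testing used 96-well plates and a 48-hour single-concentration exposure. Example: -40 means 40% of the starting cells died.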 Calls of active or inactive are those of the source.
# Test system: EKVX NSCLC
# Assay: NCI-60 one-dose screen, 48 h (100 = growth as untreated, 0 = no growth, -100 = all killed)
# Details: 10 µM unless noted
# Experimental: Growth inhibition of the EKVX human Non-Small Cell Lung tumor cell line is measured as a screen for anti-cancer activity. Cells are grown in 96 well plates and exposed to the test compound for 48 hours. Compounds are tested at a single concentration, which is 10^-5 M for most compounds. The reported endpoint is percent growth (GI% or GIPRCNT), where numbers from 0 - 100% represent growth inhibition, and numbers from -100% - 0 represent cell death. For example, a value of 40 represents 60% growth inhibition. A value of 0 means no net growth occurred over the course of the experiment. A value of -40 indicates 40% of cells at the beginning of the experiment died by the end of the experiment. A value of -100 means all cells are dead at the end of the experiment.
# NCI-60 Human Tumor Cell Lines Screen was performed using the standard one-dose NCI protocol, which is described in more detail at https://dtp.cancer.gov/discovery_development/nci-60/default.htm.
# Compounds with GIPRCNT values below 10 were considered active. Activity score was based on GIPRCNT using the following formula: […]
# Score is 0 for GIPRCNT values of 100 or above, 50 for GIPRCNT values of 0, and 100 for GIPRCNT values of -100.
row,Structure (SMILES),growth
1,Cc1cc(C)c(O)c(CNCCCCCCNCc2cc(C)cc(C)c2O)c1,47.9% (inactive)
2,CC1Cc2c(Cl)ncnc2N(C)c2ccc(Cl)cc21 (stereo not given),14.2% (inactive)
3,CCN(CC)CCCCCCNc1cccc2cc(Br)cnc12,93.1% (inactive)
4,CC(C)=CC/C=C(/C)[C@H]1CC[C@]2(C)[C@@H]1CC[C@@H]1[C@@]3(C)CCC(=O)NC(C)(C)[C@@H]3CC[C@]12C,29.7% [100 µM] (inactive)
5,N#C/C(C(=O)c1ccccc1)=C1/C(=O)Nc2ccc(Br)cc21,87.5% (inactive)
6,CCCn1ccnc1C(O)c1ccc(OCc2ccccc2)c(OC)c1 (stereo not given),89.3% (inactive)
7,Cc1cc2c(C(C)C)c(O)c(O)c(C=NCc3ccoc3)c2c(O)c1-c1c(C)cc2c(C(C)C)c(O)c(O)c(C=NCc3ccco3)c2c1O,23.6% (inactive)
8,CCOC(=O)c1nn(C2CCCCO2)c2ccc(NS(=O)(=O)c3ccc(C)cc3)cc12 (stereo not given),102% (inactive)
9,CCCc1cc2cc(-n3nc(C)c4c3CC(C)(C)CC4=O)cc(NC3CCSCC3)c2c(=O)[nH]1,76.4% (inactive)
10,CC(C)(C)c1cc(C(=O)N2CCC(C(=O)NCCN)CC2)cc(C(C)(C)C)c1,84.7% (inactive)
11,C[n+]1c2ccccc2nc2c(N)cc(N)cc21,65.9% (inactive)
12,COC(=O)C(=Cc1ccccc1[N+](=O)[O-])C(=O)OC,51.4% (inactive)
13,COc1ccc(-c2cc(-c3ccc(OC)c(OC)c3)nc(SCCCCCC(=O)NO)n2)cc1,62.5% (inactive)
14,CCOc1ccc(/C=C(\C#N)c2cc3ccccc3[nH]2)cc1,72.5% (inactive)
15,COc1ccc(C(=O)CCC(=O)O)cc1,78.7% (inactive)
16,CC(C)C1=NOC(=O)C1=Cc1cn(-c2cccnc2)nc1-c1ccccc1,100% (inactive)
17,COc1ccc(/C=C(/C(=O)c2ccc(Cl)cc2)C(=O)C(F)(F)F)cc1,92.5% (inactive)
18,Cc1ccc(S(=O)(=O)Oc2ccc([N+](=O)[O-])cc2[N+](=O)[O-])cc1,101% (inactive)
19,Oc1c(CNCCNCc2cc(Cl)cc(Cc3ccccc3)c2O)cc(Cl)cc1Cc1ccccc1,24% (inactive)
20,Cc1cnc(N)nc1OCCNC(=O)c1cccc(-c2ccc(S(=O)(=O)Nc3ccc4c(c3)N(C(=O)C3CC3)CCC4)cc2)c1,98.9% (inactive)

row,Structure (SMILES),growth
1,Nc1ccc2c(c1)Cc1cc(NC(=O)C(F)(F)F)ccc1-2,79.9% (inactive)
2,CC(C)C1=NOC(=O)C1=Cc1cn(-c2ccccc2)nc1-c1ccc(Br)cc1,93.3% (inactive)
3,O=C(COc1cccc(/C=C2\Oc3ccccc3C2=O)c1)c1ccc([N+](=O)[O-])cc1,95% (inactive)
4,Cc1ccc(S(=O)(=O)Nc2ccccc2)cc1N,116% (inactive)
5,C=CCCC1(C)NC(=O)NC1=O (stereo not given),105% (inactive)
6,NC(=O)c1cccc(-c2ccc(S(=O)(=O)Nc3ccc4c(c3)N(C(=O)C3CC3)CCC4)cc2)c1,67.1% (inactive)
7,NNC(=O)c1ccc(C(=O)NN)cc1,101% (inactive)
8,N#Cc1c(Cl)nc(SCC2CO2)nc1-c1ccccc1 (stereo not given),99.6% (inactive)
9,CC(C)C1=NOC(=O)C1=Cc1cn(-c2ccccc2)nc1-c1cccc([N+](=O)[O-])c1,99.3% (inactive)
10,O=C1CC(C(F)(F)F)Cc2nc3ccc(Br)cc3cc21 (stereo not given),81% (inactive)
11,NC(=S)Cc1ccccc1,97.9% (inactive)
12,CN(C)Cc1ccc[nH]1,90.4% (inactive)
13,CCN(CC)CCCC(C)Nc1c2ccc(C)cc2nc2ccc(OC)cc12 (stereo not given),42.3% (inactive)
14,O=C(O)CSCc1nnc2n(Cc3ccccc3)c(=O)c3c4c(sc3n12)CCCC4,93.2% (inactive)
15,COc1cc(-c2cc(-c3ccc(Nc4ncnc5cc(Cl)ccc45)cc3)nc(N3CCCCC3)n2)cc(OC)c1OC,102% (inactive)
16,COc1cccc(-c2[nH]c(=S)ncc2C(=O)c2ccccc2)c1,86.9% (inactive)
17,CCOC(=O)/C(C#N)=C(\C)CCc1ccccc1,105% (inactive)
18,O=S(=O)(NCc1ccccc1)c1ncnc2nc[nH]c12,111% (inactive)
19,CCOC(=O)C1=C(C(=O)c2ccc(Br)cc2)C(c2ccc(Br)cc2)NC(=S)N1 (stereo not given),104% (inactive)
20,Cc1cc(N2CCCCCC2)nc(N2CCN(CC(=O)Nc3ccc4c(ccn4Cc4ccccc4)c3)CC2)n1,56% (inactive)
